Most compounds without a hit are left out; they make up all but 7.9% or so of the library.
HCV inhibitor = inhibitors of hepatitis C virus infection. Huh7.5.1 HCVcc-Cre infection, luciferase reporter, 44 h. 340,000 compounds, 3.4% hits. Potency, µM (doses to about 41.8 µM), most hits filed as inhibitors; active = well fitted inhibition curve with a large enough effect; inconclusive = small, poorly fitted or top-dose-only effect, or another doubt; inactive = no such curve, though single readings can be large or run the other way
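Seed cells (1,000/well) for 4 h; treat with compound and infect with HCVcc-Cre, moi about 0.5. Incubate 44 h, then detect luciferase activity.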
FMDV antiviral = foot and mouth disease virus antiviral activity; FMDV antiviral cell-based qHTS; Potency, µM (top dose mostly 57.9 µM), usual class: inhibitors; 410,000 compounds, 1.2% hits; AID 1159524; calls by dose curve; tested in HEK293T cells; note: read-out not given here; nearly all actives have a fitted effect of over 45% in size
Marburg entry inh = inhibitors of Marburg virus binding or cell entry | Potency, µM (series often up to 37.8 µM), most hits filed as inhibitors | Marburg virus pseudotyped entry inhibition, cell reporter | 300,000 compounds, 1.8% hits | AID 540276; calls by dose curve; tested in HEK293 cells
Lassa entry inh = blocks Lassa virus binding to or entry into cells | 300,000 compounds, 1.2% hits | Potency, µM (doses to about 37.9 µM), most hits filed as inhibitors | AID 540256 | Lassa virus pseudotype entry inhibition, cell reporter; calls by dose curve; tested in HEK293 cells; note: nearly all actives have a fitted effect of over 50% in size
HCMV antiviral = human cytomegalovirus inhibition. activity change, negative = inhibition, % at 57.5 µM. HFF cells, HCMV-luciferase reporter, 72 h; hits give low values. AID 1259415. 410,000 compounds, 4.5% hits; in the data active = activity change below about -60%; inconclusive = no clear call, values can overlap the other calls; inactive = above about -39%
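Inhibition of viral replication was scored as loss of reporter luminescence in HFFs infected with HCMV-luciferase (MOI 1 PFU/cell) for 72 h; compounds tested at 2 doses, normalized to buffer and Salinomycin controls.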
Hits are given with their value; i = inactive; ? = inconclusive; nt = not tested or not shown.

SMILES | HCV inhibitor | FMDV antiviral | Marburg entry inh | Lassa entry inh | HCMV antiviral
O=[N+]([O-])c1cc(C(F)(F)F)ccc1N1CCN(S(=O)(=O)c2ccc3ccccc3c2)CC1 | 6.31µM | ? | 11.2µM | i | -69.0
Cc1ccc(-c2csc(=Nc3ccccc3)n2Cc2ccc3c(c2)OCO3)cc1 | nt | i | ? | i | i
COC(=O)c1ccc2c(=O)n(CCCCCC(=O)NCCc3ccccc3)c(=O)[nH]c2c1 | nt | i | nt | i | i
Cc1cc(C)c(C#N)c(SCc2nc3ccccc3c(=O)[nH]2)n1 | i | i | 1.12µM | 3.16µM | i
CCN(c1ccccc1)S(=O)(=O)c1cc(C(=O)NCC(c2ccc(OC)cc2)N(C)C)ccc1C (stereo not drawn) | 10µM | i | nt | nt | i
COc1ccc(N(C(=O)/C=C\C(=O)Nc2ccc(Cl)cc2)C(C(=O)NCc2ccco2)c2ccc(C)cc2)cc1 (stereo not drawn) | nt | i | nt | ? | i
Oc1ccc(-c2nc3ccccc3s2)c(O)c1 | i | i | ? | i | i
COc1ccc(S(=O)(=O)n2nc(-c3cc(OC)c(OC)c(OC)c3)cc2N)cc1OC | ? | i | nt | nt | i
Cc1oc2ncn(C)c(=O)c2c1C(=O)Nc1ccccn1 | nt | i | i | i | i
COc1ccc(-c2noc(CSc3nnc(CCc4ccccc4)n3-c3ccccc3)n2)cc1OC | 11µM | nt | i | 4.1µM | i
CC[n+]1c(/C=C/N(C)c2ccccc2)sc2ccc(Cl)cc21 | ? | nt | 2.9µM | ? | -97
COc1cc(C(=O)N2CCNC(=O)C2CC(=O)Nc2ccc(C)c(C)c2)cc(OC)c1OC (stereo not drawn) | nt | i | i | i | i
CCOC(=O)/C=C/C(=O)Nc1ccc(S(=O)(=O)Nc2c(C)cc(C)cc2C)cc1 | i | ? | ? | i | i
Cc1ccc(NC(=O)CSc2nc3ccc(NC(=O)CCc4ccccc4)cc3s2)cc1 | nt | i | i | i | i
O=C(Nc1ccc2c(c1)OCCO2)c1cccc(Cl)c1Cl | i | i | nt | nt | i
CCCCn1c(NC(=O)c2ccco2)c(C(=O)OCC)c2nc3ccccc3nc21 | i | nt | i | i | -69
c1csc(-n2nc3ccccc3n2)c1 | i | i | i | i | -66
CCOC(=O)c1ccc(NC(=S)N2CCSC2c2ccc(Br)cc2)cc1 (stereo not drawn) | ? | i | i | i | -61
CCCN1CCN(CCCNC(=O)Cn2c(-c3cccs3)cc3cc(Cl)ccc32)CC1 | nt | i | nt | ? | i
Cc1ccc(NS(=O)(=O)c2cc(NC(=O)c3ccc4c(c3)NC(=O)CS4)ccc2Cl)c(C)c1 | 10µM | i | nt | nt | -94
COc1ccc(C=NNC(=O)CCCC(=O)NN=Cc2ccc(OC)c(O)c2)cc1O | i | i | i | i | -69
COc1cccc(/C(N)=N/OC(=O)Cc2ccccc2[N+](=O)[O-])c1 | i | i | ? | i | i
CCc1cccc(CC)c1NC(=O)CCS(=O)(=O)c1ccc(Br)s1 | nt | i | ? | i | i
CCOC(=O)c1cccc(NS(=O)(=O)c2ccc(NC(C)=O)cc2)c1 | i | i | i | i | -88
Cc1cccc(NC(=O)CSc2nnnn2C2CCCC2)c1 | i | i | i | i | i
SMILES | HCV inhibitor | FMDV antiviral | Marburg entry inh | Lassa entry inh | HCMV antiviral
COc1ccccc1-c1noc(-c2ccccc2C(=O)NCc2ccco2)n1 | i | i | ? | i | i
COc1ccc(OCCC(=O)OCC(=O)Nc2cccc(S(=O)(=O)N3CCOCC3)c2)cc1 | i | i | ? | i | i
N#CCCn1cc(C(=O)Nc2ccc([N+](=O)[O-])cc2)c(-c2ccc3c(c2)OCCO3)n1 | i | i | i | ? | -67
O=[N+]([O-])c1cc(-c2nc(-c3ccccc3)no2)ccc1N1CCOCC1 | nt | i | ? | i | i
COc1ccccc1CNc1nc(NCc2ccc(NC(C)=O)cc2)c2sccc2n1 | nt | i | nt | nt | i
O=C1Nc2ccccc2N(O)N1c1ccc(Cl)cc1 | i | i | i | i | i
O=C(COc1ccccc1F)Nc1ccc(OCc2cc(=O)n3ccccc3n2)cc1 | nt | i | nt | ? | -61.1
CC(C)Cn1cnc2c(c(-c3ccccc3)c(-c3ccccc3)n2Cc2ccco2)c1=N | 11.2µM | ? | 2.82µM | 6.31µM | i
COc1cccc(NS(=O)(=O)c2cc3c4c(c2)C(C)C(=O)N4CCC3)c1 (stereo not drawn) | nt | i | nt | ? | i
CCO/C=C1\SC(=S)N(c2ccc(Cl)cc2)C1=O | i | i | i | i | i
C/C(CCN1CCc2nc(-c3ccccc3)c(-c3ccccc3)cc2C1)=N\O[C@H](C)CN1CCCCc2nc(C)c(C)cc21 | nt | nt | i | nt | nt
Cc1ccc(C(=O)Nc2ccc3c(c2)OCCO3)cc1 | i | ? | ? | 2.8µM | ?
Cc1ccc(C)c(N2CCN(CCCNC(=O)C3COc4ccccc4C3)CC2)c1 (stereo not drawn) | nt | i | nt | i | i
Cc1cc(NC(=O)c2ccc(NC(=O)C3CCCO3)cc2)ccc1Br (stereo not drawn) | i | ? | nt | nt | -73.6

Source: PubChem BioAssay
